Calls of active or inactive are those of the source. Unless noted, the rule behind the calls is not given here.
Tests used:
[1] = tested on: Wnt5a (protein binding on small-molecule microarray); test: Wnt5a binders on small-molecule microarray, primary screen, biophysical, 635/667 nm fluorescence (AID 1142); settings: 635 nm fluorescence, higher = more signal;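 note: fluorescence read at 667 nm with signal to noise per printed feature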
[2] = cell viability in Huh7 cells, primary screen, cytotoxicity control for HCV replication inhibitor project, CellTiter-Glo luminescence, basal, 48 h (AID 1143); settings: Huh7 HCV replicon, higher = more signal, called active from +8 up or from −8 down;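 note: Huh7 hepatoma cells carrying a hepatitis C replication reporter with no stimulus; test concentration not given here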
[3] = P. aeruginosa biofilm formation inhibitors, primary screen, PAO1 strain, BacTiter-Glo luminescence, LB-PBS (AID 1144); settings: 12 h, higher = more signal
[4] = CREB reporter modulators without forskolin, primary screen, cell-based, PC12, CRE-LacZ reporter, unstimulated (AID 1145); settings: no forskolin, luminescence, 4.5 h, higher = more signal, called active from +8 up or from −8 down
[5] = CREB reporter modulators under forskolin, primary screen, cell-based, PC12, CRE-LacZ reporter, forskolin-stimulated (AID 1146); settings: luminescence, 4.5 h, higher = more signal, called active from +8 up or from −8 down;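 note: PC12 cells with 6xCRE LacZ reporter stimulated by forskolin 10 µM; beta-galactosidase reporter signal reflecting CREB driven transcription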
[6] = molecular target: Streptavidin (Streptomyces avidinii) (UniProt P22629); test: streptavidin binders on small-molecule microarray, primary screen, artefact control for SMM compound annotation, biophysical, 635/667 nm fluorescence (AID 1147); settings: streptavidin binding, higher = more signal;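 note: signal reflects streptavidin binding to arrayed compounds as a control protein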
Streptavidin (Streptomyces avidinii), sequence (P22629 whole entry, looked up): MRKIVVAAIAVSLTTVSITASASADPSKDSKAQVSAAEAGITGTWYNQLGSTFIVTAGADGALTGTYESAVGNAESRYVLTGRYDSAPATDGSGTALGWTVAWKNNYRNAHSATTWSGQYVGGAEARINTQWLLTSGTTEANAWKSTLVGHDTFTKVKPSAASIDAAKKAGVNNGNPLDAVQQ

[7] = small-molecule binders of probe aInhba, primary screen, biochemical, small-molecule microarray, 635/667 nm fluorescence (AID 1148); settings: higher = more signal;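 note: score merges 667nm spot fluorescence with signal-to-noise for antibody binding to printed compounds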
Torsin-1A (Homo sapiens) [8] = molecular target: Torsin-1A (Homo sapiens) (UniProt O14656); test: torsin A binders from cell lysate, primary screen, small-molecule microarray, wild-type, 635/667 nm (AID 1149); settings: COS7 hTOR1A-WT lysate, 635 nm fluorescence, higher = more signal
Torsin-1A (Homo sapiens), sequence (O14656 whole entry, looked up): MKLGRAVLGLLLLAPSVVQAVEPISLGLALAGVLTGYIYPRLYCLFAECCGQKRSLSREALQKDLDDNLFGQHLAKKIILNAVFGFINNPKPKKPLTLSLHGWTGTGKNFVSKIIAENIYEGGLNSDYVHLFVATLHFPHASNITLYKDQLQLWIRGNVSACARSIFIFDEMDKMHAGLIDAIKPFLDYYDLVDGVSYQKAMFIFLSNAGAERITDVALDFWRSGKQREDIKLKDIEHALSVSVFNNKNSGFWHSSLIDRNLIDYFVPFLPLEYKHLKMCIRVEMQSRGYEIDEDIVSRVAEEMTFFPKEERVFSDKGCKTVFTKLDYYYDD

Torsin-1A (Homo sapiens) [9] = molecular target: Torsin-1A (Homo sapiens) (UniProt O14656); test: small-molecule binders of mutant TOR1A in lysate, primary screen, cell lysate, small-molecule microarray, COS7 lysate, 635/667 nm fluorescence (AID 1150); settings: COS7 hTOR1A mutant lysate, 635 nm fluorescence, higher = more signal;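 note: score pools 667 nm emission and signal to noise measuring lysate protein binding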
[10] = tested on: Sonic hedgehog protein (Shh); test: small-molecule binders of Shh protein, primary screen, biochemical, small-molecule microarray, 635/667 nm fluorescence (AID 1151); settings: small-molecule microarray binding, 635 nm fluorescence; higher = more signal;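 note: Shh protein binding to compounds spotted on small-molecule microarray slides; score combines spot fluorescence intensity with signal-to-noise across triplicate slides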
[11] = E. coli DRC41 culture turbidity changes, primary screen, E. coli filamentation inducer project, strain DRC41, OD650, 48 h (AID 1152);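 note: E. coli MC1000 strain DRC41 lacking acrAB efflux pump and sulA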; settings: E. coli DRC41 (acrAB sulA), higher = more signal, called active from +8 up or from −8 down
[12] = small-molecule binders of probe aLefty1, primary screen, biochemical, small-molecule microarray, 635/667 nm fluorescence (AID 1153); settings: higher = more signal;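 note: score merges spot fluorescence with signal-to-noise ratio from the scanned slide images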
[13] = PSAC antagonists in infected red cells, primary screen, cell-based, P. falciparum Indochina, OD700, 1 h (AID 1154); settings: P. falciparum Indochina infected RBC osmotic lysis, higher = more signal, called active from +8 up or from −8 down
[14] = PSAC antagonists in infected red cells, primary screen, cell-based, P. falciparum Indochina, OD700, 2 h (AID 1155);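 note: lysis reports solute entry through the parasite surface anion channel PSAC; channel blockers reduce lysis of infected cells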; settings: P. falciparum Indochina infected erythrocytes, osmotic lysis OD700; higher = more signal, called active from +8 up or from −8 down
[15] = osmotic lysis modulators in infected erythrocytes, primary screen, PSAC antagonist project, cell-based, P. falciparum Indochina, OD700, 3 h (AID 1156); settings: higher = more signal, called active from +8 up or from −8 down
[16] = PSAC antagonists in infected red cells, primary screen, cell-based, P. falciparum Indochina, OD700, 18 h (AID 1157); settings: P. falciparum Indochina infected erythrocytes, osmotic lysis OD700, 18 h; higher = more signal, called active from +8 up or from −8 down
[17] = modulators of S6 phosphorylation in cells, primary screen, cell-based, A549, cytoblot, luminescence, serum-stimulated (AID 1158); settings: A549 phospho-S6 cytoblot, 5 h, higher = more signal;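 note: serum-stimulated A549 lung adenocarcinoma cells; signal is phosphorylated S6 detected by cytoblot immunostaining with HRP secondary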
[18] = molecular target: NADPH oxidase 2 (Homo sapiens) (UniProt P04839); test: NOX2-dependent H2O2 signal modulators, primary screen, NOX inhibitor project, cell-based, HEK293-NOX2, PMA-stimulated, Amplex Red fluorescence (AID 1159); settings: 45 min, higher = more signal, called active from +8 up or from −8 down; note: test concentration not given here
NADPH oxidase 2 (Homo sapiens), sequence (P04839 whole entry, looked up): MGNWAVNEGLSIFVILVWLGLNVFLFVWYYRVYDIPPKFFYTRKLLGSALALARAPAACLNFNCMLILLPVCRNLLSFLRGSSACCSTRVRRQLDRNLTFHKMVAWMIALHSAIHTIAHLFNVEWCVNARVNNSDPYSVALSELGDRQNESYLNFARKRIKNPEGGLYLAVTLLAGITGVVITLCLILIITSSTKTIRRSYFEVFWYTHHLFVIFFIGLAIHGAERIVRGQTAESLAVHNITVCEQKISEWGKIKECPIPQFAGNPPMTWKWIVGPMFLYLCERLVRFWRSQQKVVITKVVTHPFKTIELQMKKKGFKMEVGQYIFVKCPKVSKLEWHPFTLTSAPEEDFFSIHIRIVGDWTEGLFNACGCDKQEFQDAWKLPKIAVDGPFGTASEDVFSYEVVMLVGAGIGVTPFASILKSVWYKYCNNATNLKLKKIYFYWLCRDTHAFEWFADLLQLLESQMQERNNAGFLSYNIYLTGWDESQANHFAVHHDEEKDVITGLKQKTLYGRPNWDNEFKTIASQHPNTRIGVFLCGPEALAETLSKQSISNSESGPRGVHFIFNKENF

[19] = molecular target: NADPH oxidase 4 (Homo sapiens) (UniProt Q9NPH5); test: NOX4-dependent H2O2 signal modulators, primary screen, NOX inhibitor project, cell-based, HEK293-NOX4, tetracycline-induced, Amplex Red fluorescence (AID 1160); settings: 45 min, higher = more signal, called active from +8 up or from −8 down
NADPH oxidase 4 (Homo sapiens), sequence (Q9NPH5 whole entry, looked up): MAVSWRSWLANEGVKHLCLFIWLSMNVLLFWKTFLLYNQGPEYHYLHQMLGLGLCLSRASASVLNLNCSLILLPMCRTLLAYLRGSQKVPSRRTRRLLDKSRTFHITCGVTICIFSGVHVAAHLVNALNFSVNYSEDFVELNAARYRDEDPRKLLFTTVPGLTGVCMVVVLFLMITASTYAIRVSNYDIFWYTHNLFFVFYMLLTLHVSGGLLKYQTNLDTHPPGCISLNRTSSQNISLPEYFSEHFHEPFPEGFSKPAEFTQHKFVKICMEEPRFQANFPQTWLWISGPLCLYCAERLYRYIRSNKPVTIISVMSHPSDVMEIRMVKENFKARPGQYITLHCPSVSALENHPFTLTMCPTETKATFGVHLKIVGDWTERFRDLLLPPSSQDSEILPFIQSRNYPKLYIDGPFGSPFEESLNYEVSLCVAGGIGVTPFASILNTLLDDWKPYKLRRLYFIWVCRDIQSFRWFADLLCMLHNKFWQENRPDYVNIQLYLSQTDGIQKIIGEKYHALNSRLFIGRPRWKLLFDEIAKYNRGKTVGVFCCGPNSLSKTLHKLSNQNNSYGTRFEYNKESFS

[20] = molecular target: NADPH oxidase 5 (Homo sapiens) (UniProt Q96PH1); test: NOX5-dependent H2O2 signal modulators, primary screen, NOX inhibitor project, cell-based, HEK293-NOX5, Amplex Red fluorescence (AID 1161); settings: HEK293-NOX5, ionomycin, 45 min, higher = more signal
NADPH oxidase 5 (Homo sapiens), sequence (Q96PH1 whole entry, looked up): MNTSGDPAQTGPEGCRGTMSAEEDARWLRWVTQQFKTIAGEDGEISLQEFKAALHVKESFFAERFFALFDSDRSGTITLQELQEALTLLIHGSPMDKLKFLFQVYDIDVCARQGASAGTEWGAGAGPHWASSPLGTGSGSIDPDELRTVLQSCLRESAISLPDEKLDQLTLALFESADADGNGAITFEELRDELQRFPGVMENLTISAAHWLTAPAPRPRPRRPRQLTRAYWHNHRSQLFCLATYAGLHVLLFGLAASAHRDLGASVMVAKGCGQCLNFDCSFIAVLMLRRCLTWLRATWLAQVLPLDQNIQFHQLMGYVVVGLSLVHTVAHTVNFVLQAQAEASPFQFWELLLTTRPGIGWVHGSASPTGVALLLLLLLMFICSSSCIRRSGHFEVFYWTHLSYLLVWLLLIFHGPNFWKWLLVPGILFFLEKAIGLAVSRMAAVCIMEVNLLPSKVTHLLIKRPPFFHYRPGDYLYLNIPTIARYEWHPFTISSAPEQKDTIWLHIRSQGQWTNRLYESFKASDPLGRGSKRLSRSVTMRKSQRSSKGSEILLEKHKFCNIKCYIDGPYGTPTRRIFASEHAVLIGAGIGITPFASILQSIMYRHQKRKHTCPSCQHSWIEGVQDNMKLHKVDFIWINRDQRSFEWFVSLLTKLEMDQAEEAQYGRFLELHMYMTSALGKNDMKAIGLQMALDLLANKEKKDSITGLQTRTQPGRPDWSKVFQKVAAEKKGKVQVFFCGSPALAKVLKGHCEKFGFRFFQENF

**Q.** Which composite z-score [1] does the source give for `O=C1C2C=CC(C(O)c3ccc(F)cc3)N(Nc3ccccc3F)C2C(=O)N1c1ccccc1` (stereo not given) here?
**A.** Its composite z-score is -0.0864.

**Q.** What about the z-score [2] of the same compound?
**A.** Its z-score is 0.486 (inactive).

**Q.** What about the z-score [3] of the same compound?
**A.** Its z-score is -0.746 (inactive).

**Q.** And the z-score [4]?
**A.** Its z-score is 0.433 (inactive).

**Q.** What about the z-score [5] of the same compound?
**A.** The z-score was 1.53 (inactive).

**Q.** What about the composite z-score [6] of the same compound?
**A.** The composite z-score was 0.59.

**Q.** And the composite z-score [7]?
**A.** The composite z-score was 0.254.

**Q.** What about the composite z-score (Torsin-1A (Homo sapiens) [8]) of the same compound?
**A.** Its composite z-score is 0.0654.

**Q.** And the composite z-score (Torsin-1A (Homo sapiens) [9])?
**A.** Its composite z-score is 0.845.

**Q.** What about the composite z-score [10] of the same compound?
**A.** Its composite z-score is -0.166.

**Q.** What about the z-score [11] of the same compound?
**A.** Its z-score is -1.13 (inactive).

**Q.** What about the composite z-score [12] of the same compound?
**A.** The composite z-score was 0.336.

**Q.** What about the z-score [13] of the same compound?
**A.** Its z-score is 6.83 (inactive).

**Q.** And the z-score [14]?
**A.** The z-score was 1.4 (inactive).

**Q.** And the z-score [15]?
**A.** Its z-score is -0.196 (inactive).

**Q.** What about the z-score [16] of the same compound?
**A.** Its z-score is 0.998 (inactive).

**Q.** What about the z-score [17] of the same compound?
**A.** The z-score was -1.06.

**Q.** What about the z-score [18] of the same compound?
**A.** Its z-score is -2.22 (inactive).

**Q.** And the z-score [19]?
**A.** Its z-score is -4.97 (inactive).

**Q.** What about the z-score [20] of the same compound?
**A.** Its z-score is -2.17.

**Q.** With `CN1C(=O)C2C=CC(C(O)C3=C[C@H]4C[C@@H](C3)C4(C)C)N(Nc3ccccc3)C2C1=O` (stereo not given in full) as the compound, how does the composite z-score [1] read?
**A.** The composite z-score was 0.0737.

**Q.** And the z-score [2]?
**A.** Its z-score is 0.435 (inactive).

**Q.** What about the z-score [3] of the same compound?
**A.** The z-score was -0.79 (inactive).

**Q.** What about the z-score [4] of the same compound?
**A.** Its z-score is 0.812 (inactive).

**Q.** And the z-score [5]?
**A.** Its z-score is 0.767 (inactive).

**Q.** And the composite z-score [6]?
**A.** The composite z-score was 0.186.

**Q.** What about the composite z-score [7] of the same compound?
**A.** Its composite z-score is -0.0313.

**Q.** What about the composite z-score (Torsin-1A (Homo sapiens) [8]) of the same compound?
**A.** The composite z-score was -0.189.

**Q.** What about the composite z-score (Torsin-1A (Homo sapiens) [9]) of the same compound?
**A.** The composite z-score was 0.276.

**Q.** And the composite z-score [10]?
**A.** Its composite z-score is 0.447.

**Q.** And the z-score [11]?
**A.** Its z-score is -0.318 (inactive).

**Q.** What about the composite z-score [12] of the same compound?
**A.** The composite z-score was 0.202.

**Q.** What about the z-score [13] of the same compound?
**A.** The z-score was 0.451 (inactive).

**Q.** And the z-score [14]?
**A.** Its z-score is 0.69 (inactive).

**Q.** And the z-score [15]?
**A.** The z-score was -0.0209 (inactive).

**Q.** What about the z-score [16] of the same compound?
**A.** Its z-score is 0.852 (inactive).

**Q.** And the z-score [17]?
**A.** The z-score was -0.776.

**Q.** What about the z-score [18] of the same compound?
**A.** Its z-score is -0.945 (inactive).

**Q.** And the z-score [19]?
**A.** The z-score was -3.91 (inactive).

**Q.** And the z-score [20]?
**A.** Its z-score is -2.99.

**Q.** For `COc1cc2c(cc1O)C=[N+](Cc1cccc(OC(F)(F)F)c1)CC2`, which composite z-score [1] is on record?
**A.** The composite z-score was -0.141.

**Q.** And the z-score [2]?
**A.** Its z-score is -2.11 (inactive).

**Q.** What about the z-score [3] of the same compound?
**A.** Its z-score is -0.28 (inactive).

**Q.** And the z-score [4]?
**A.** Its z-score is -0.401 (inactive).

**Q.** What about the z-score [5] of the same compound?
**A.** The z-score was -0.583 (inactive).

**Q.** And the composite z-score [6]?
**A.** The composite z-score was -0.535.

**Q.** What about the composite z-score [7] of the same compound?
**A.** The composite z-score was -0.127.

**Q.** What about the composite z-score (Torsin-1A (Homo sapiens) [8]) of the same compound?
**A.** Its composite z-score is 0.955.

**Q.** And the composite z-score (Torsin-1A (Homo sapiens) [9])?
**A.** The composite z-score was 0.284.

**Q.** What about the composite z-score [10] of the same compound?
**A.** Its composite z-score is -0.0245.

**Q.** What about the z-score [11] of the same compound?
**A.** Its z-score is 0.272 (inactive).

**Q.** And the composite z-score [12]?
**A.** The composite z-score was -0.464.

**Q.** What about the z-score [13] of the same compound?
**A.** The z-score was 3.05 (inactive).

**Q.** And the z-score [14]?
**A.** The z-score was -1.25 (inactive).

**Q.** And the z-score [15]?
**A.** The z-score was -0.747 (inactive).

**Q.** What about the z-score [16] of the same compound?
**A.** The z-score was -2.03 (inactive).

**Q.** What about the z-score [17] of the same compound?
**A.** The z-score was 0.818.

**Q.** And the z-score [18]?
**A.** The z-score was -4.18 (inactive).

**Q.** What about the z-score [19] of the same compound?
**A.** The z-score was -2.56 (inactive).

**Q.** And the z-score [20]?
**A.** The z-score was -3.06.

Reference: PubChem BioAssay
